About 83,000 compounds went through this panel and 20% of them were active in at least one assay; those are over-represented in the sample as a whole.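 In brief: 96-well plates, 48 h treatment, single concentration, percent growth endpoint.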 Values without a mark were called inactive. Activity calls are given as the source filed them. How the source made its calls: active means growth percent below 10; inactive means the rest.
Assays:
Experiment in all cases: NCI-60 one-dose screen, 48 h (100 = growth as untreated, 0 = no growth, -100 = all killed)
Conditions in all cases: 10 µM unless noted
SR leukemia = tested on: SR leukemia
RPMI-8226 leukemia = tested on: RPMI-8226 leukemia
OVCAR-8 ovarian = tested on: OVCAR-8 ovarian
OVCAR-5 ovarian = tested on: OVCAR-5 ovarian
OVCAR-4 ovarian = tested on: OVCAR-4 ovarian
SK-OV-3 ovarian = tested on: SK-OV-3 ovarian
IGROV1 ovarian = tested on: IGROV1 ovarian
OVCAR-3 ovarian = tested on: OVCAR-3 ovarian
HS 578T breast = tested on: HS 578T breast
NCI/ADR-RES ovarian = tested on: NCI/ADR-RES ovarian
T-47D breast = tested on: T-47D breast
BT-549 breast = tested on: BT-549 breast
MDA-MB-435 melanoma = tested on: MDA-MB-435 melanoma
SW-620 colon = tested on: SW-620 colon
MCF7 breast = tested on: MCF7 breast
HCT-116 colon = tested on: HCT-116 colon
HCC-2998 colon = tested on: HCC-2998 colon
KM12 colon = tested on: KM12 colon

Compound	growth (SR leukemia)	growth (RPMI-8226 leukemia)	growth (OVCAR-8 ovarian)	growth (OVCAR-5 ovarian)	growth (OVCAR-4 ovarian)	growth (SK-OV-3 ovarian)	growth (IGROV1 ovarian)	growth (OVCAR-3 ovarian)	growth (HS 578T breast)	growth (NCI/ADR-RES ovarian)	growth (T-47D breast)	growth (BT-549 breast)	growth (MDA-MB-435 melanoma)	growth (SW-620 colon)	growth (MCF7 breast)	growth (HCT-116 colon)	growth (HCC-2998 colon)	growth (KM12 colon)
CCc1onc(-c2ccc(OC)cc2)c1-c1ccccc1OCCN(CC)CC	66.5%	91.3%	96.3%	91.5%	90.8%	101%	83.3%	96.8%	89.6%	75.2%	91.7%	81.1%	90.5%	94.7%	95.6%	70.9%	80.8%	93.1%
O=C(CCCCCCN1CC(=O)N2[C@@H](c3ccc(Cl)c(Cl)c3)c3[nH]c4ccccc4c3C[C@H]2C1=O)NO	7.56% (active)	6.04% (active)	50.3%	46.3%	45.6%	73.6%	-10.5% (active)	35.3%	64.8%	93.3%	27.9%	63.7%	47.3%	33%	29%	23.2%	61.9%	69.8%
CCN(CC)c1ccc(/C=N/NC(=O)c2ccc(S(C)(=O)=O)cc2)c(O)c1	9.02% (active)	21%	16.8%	32.5%	34.7%	39%	21.2%	33.4%	68%	17.8%	30%	30.7%	37.2%	33.1%	8.79% (active)	18.4%	39.6%	25.9%
CCN(CC)CCCC(C)Nc1c(-c2ccccc2)cnc2cc(Cl)ccc12 (stereo unspecified)	7.58% (active)	27.4%	71.3%	83.4%	83%	89.7%	36.5%	82.4%	70.3%	79.6%	-44.9% (active)	87.4%	38.2%	70.3%	59.1%	36.2%	73.4%	65.3%
C=C1C(=O)O[C@H]2[C@H]1CC/C(COC(=O)N[C@@H](Cc1c[nH]c3ccccc13)C(=O)OC)=C\CC[C@@]1(C)O[C@@H]21	3.24% (active)	-14.2% (active)	37.1%	66%	72.2%	78.8%	0.0104% (active)	-40.3% (active)	77.8%	88.2%	-16.9% (active)	45.3%	49.1%	-6.63% (active)	11.7%	-78% (active)	82.4%	74.6%
CCN(CC)CCNC(=O)C(F)(F)C(F)(F)C(F)(F)F	106%	107%	114%	99.2%	112%	101%	138%	109%	96.7%	113%	110%	98.7%	109%	104%	108%	96.2%	105%	101%
COc1ccc2[nH]cc(C3(c4c[nH]c5ccc(OC)cc45)C(=O)Nc4ccc(Cl)cc43)c2c1	7.95% (active)	36.4%	90.4%	89.1%	79.6%	93.4%	50%	61.9%	65.4%	90.1%	76.4%	93.7%	23.3%	30%	61.7%	64.3%	58%	14.8%
CCCCCCCCCCCCNC(=O)N[C@H](C(=O)N[C@H]1/C=C/CCNC(=O)/C=C/[C@H](C)NC1=O)C(C)C	-22.7% (active)	41.1%	11.5%	-83.7% (active)	3.35% (active)	-42.6% (active)	-32.9% (active)	-44.3% (active)	49.5%	94.4%	-41.9% (active)	-87.2% (active)	-40.1% (active)	-22.3% (active)	14.1%	-85.2% (active)	-95.8% (active)	-62.4% (active)
CC(=O)O[C@@H]1CC2C(C)(C)CCCC2(C)C2=C1C(=O)C(C(C)C)=CC2=O (stereo partly specified)	-0.431% (active)	2.06% (active)	-2.03% (active)	-45.4% (active)	13.4%	17.2%	7.5% (active)	0.0354% (active)	9.38% (active)	15.9%	-7.86% (active)	-13% (active)	-28.1% (active)	-52.5% (active)	3.73% (active)	-24.4% (active)	-60% (active)	-48.7% (active)
CC(=O)Oc1ccccc1C(=O)Nc1ncc([N+](=O)[O-])s1	13.1%	7.09% (active)	51.3%	63.3%	55.2%	85.5%	26.2%	5.56% (active)	15.6%	20.6%	61.7%	-29.4% (active)	24.2%	26.7%	49.7%	3.62% (active)	23.3%	24.7%
COc1cc(NCCC2CCCCN2)c2ncccc2c1OC (stereo unspecified)	73.8%	68.2%	62.7%	115%	36.8%	116%	4.24% (active)	4.97% (active)	86.6%	81.7%	38%	91.6%	-62.6% (active)	74.9%	57.3%	46.9%	80.6%	87.5%
c1ccc(-c2nnn(-c3ccccc3)n2)cc1	89%	98.6%	107%	105%	106%	106%	104%	111%	112%	116%	108%	87.5%	106%	113%	71%	97.3%	107%	107%
COc1ccc2nc3ccccc3c(NCc3ccc(Cl)cc3)c2c1	-29.6% (active)	-44.9% (active)	29.7%	26.5%	24.5%	64%	16.3%	51%	36%	22.9%	49.3%	50.2%	24.1%	12.8%	-56.4% (active)	6.81% (active)	-87.6% (active)	40.1%
CCC(=O)NC1=C(Cl)C(=O)C(NC(=O)CC)=C(Cl)C1=O	-55.1% (active)	-34.3% (active)	99.3%	107%	-98.5% (active)	99.9%	116%	-94.5% (active)	135%	101%	-54.4% (active)	119%	136%	-72.1% (active)	28.3%	-93.1% (active)	103%	109%
C=C(c1ccc(C(=O)NCCCn2ccnc2)cc1)c1cc2c(cc1C)C(C)(C)CCC2(C)C	-27.2% (active)	22.7%	40%	33.3%	37%	4.17% (active)	7.28% (active)	25.7%	59.7%	5.05% (active)	-16.9% (active)	39.7%	-27% (active)	16.5%	35.5%	-59% (active)	26.8%	24.5%
CCCCOC(=O)c1cc(O)c(O)c(O)c1	44.5%	59.2%	68.6%	92.2%	58.9%	85.1%	55.6%	61.8%	86.4%	74.4%	61%	67.4%	74.8%	80.2%	84.9%	64.9%	92.5%	69%
CC(=O)CC(c1ccc([N+](=O)[O-])cc1)c1c(O)c2ccccc2oc1=O (stereo unspecified)	92.9%	108%	105%	100%	110%	108%	107%	109%	97.9%	105%	95.7%	88.5%	103%	101%	102%	101%	105%	98.5%
